Data reported in PubChem BioAssay (NCI).
This is part of a sample that, as a whole, favours compounds with a hit. Of some 83,000 tested, about 20% had one in any assay.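 Single-concentration screen, 48 h exposure, 96-well plates. Endpoint: percent growth. Below 10 = active.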 A number with no mark means an inactive call. Calls of active or inactive are those of the source.

Legend:
Assay in all cases: NCI-60 one-dose screen, 48 h (100 = growth as untreated, 0 = no growth, -100 = all killed)
Conditions in all cases: 10 µM unless noted
DU-145 prostate = system: DU-145 prostate
K-562 leukemia = system: K-562 leukemia
MALME-3M melanoma = system: MALME-3M melanoma
MDA-MB-231 breast = system: MDA-MB-231 breast
RXF 393 renal = system: RXF 393 renal
SF-268 CNS = system: SF-268 CNS
SF-295 CNS = system: SF-295 CNS
SF-539 CNS = system: SF-539 CNS
UACC-257 melanoma = system: UACC-257 melanoma
M14 melanoma = system: M14 melanoma
HCT-15 colon = system: HCT-15 colon
HT29 colon = system: HT29 colon
SNB-75 CNS = system: SNB-75 CNS
SNB-19 CNS = system: SNB-19 CNS
U251 CNS = system: U251 CNS
PC-3 prostate = system: PC-3 prostate
SK-MEL-5 melanoma = system: SK-MEL-5 melanoma
UACC-62 melanoma = system: UACC-62 melanoma
LOX IMVI melanoma = system: LOX IMVI melanoma
SK-MEL-28 melanoma = system: SK-MEL-28 melanoma

Compound | growth (DU-145 prostate) | growth (K-562 leukemia) | growth (MALME-3M melanoma) | growth (MDA-MB-231 breast) | growth (RXF 393 renal) | growth (SF-268 CNS) | growth (SF-295 CNS) | growth (SF-539 CNS) | growth (UACC-257 melanoma) | growth (M14 melanoma) | growth (HCT-15 colon) | growth (HT29 colon) | growth (SNB-75 CNS) | growth (SNB-19 CNS) | growth (U251 CNS) | growth (PC-3 prostate) | growth (SK-MEL-5 melanoma) | growth (UACC-62 melanoma) | growth (LOX IMVI melanoma) | growth (SK-MEL-28 melanoma)
O=c1[nH]nc(-c2ccccc2)c2sc(NC(=S)Nc3ccc(Cl)cc3)nc12 | 94.8% | 80.6% | 105% | 101% | 102% | 93.3% | 98.3% | 98% | 104% | 97.4% | 89.9% | 74.8% | 84.1% | 102% | 92.1% | 92% | 101% | 92.6% | 92.4% | 110%
COc1ccc(/C=C/C(=O)Nc2ncnc3nc[nH]c23)cc1 | 92.1% | 81.2% | 96.4% | 109% | 95.4% | 93.5% | 107% | 100% | 100% | 87.8% | 92.2% | 96.5% | 82% | 99.7% | 99.4% | 98.1% | 94.8% | 81.8% | 101% | 99.4%
Cn1c2c(c3ccc(-c4ccn[nH]4)cc3c1=O)C(=O)c1ccccc1-2 | 15.9% | 17.7% | 55.8% | 86.9% | 91.5% | 40.8% | 20.5% | 37.3% | 103% | 48.6% | 15.7% | 18.9% | 71% | 27.4% | 13.5% | 63.2% | 21.1% | 47.9% | 0.163% (active) | 88.6%
Cc1c(Br)cccc1NC(=O)c1sc2nc3c(cc2c1N)CN(Cc1ccccc1)CC3 | 17.8% | 7.49% (active) | 32.8% | 22.7% | 6.25% (active) | 31.7% | 18.8% | -4.32% (active) | 67.7% | 0.627% (active) | 18.2% | 0.812% (active) | -9.13% (active) | 23% | 9.19% (active) | 31.8% | 19.4% | 28.1% | 30.9% | 53.8%
Fc1ccc(N/N=C/c2ccc(-n3cccn3)cc2)cc1 | 93.8% | 93.3% | 106% | 80.1% | 105% | 81.3% | 87.6% | 100% | 118% | 88.8% | 83% | 93.5% | 99.4% | 110% | 103% | 85.8% | 107% | 74.9% | 83.8% | 112%
CCOC(=O)CC[C@H](NC(=O)c1ccc(NC)c2ccccc12)C(=O)OCC | 104% | 92.9% | 114% | 97.9% | 111% | 100% | 101% | 98.1% | 86.1% | 99.5% | 96.1% | 105% | 91.8% | 92.4% | 97.8% | 80.2% | 97.2% | 89.7% | 93.8% | 103%
N#Cc1c(-c2ccc(F)cc2)nc(N=Nc2c(O)[nH]c3ccc(Cl)cc23)nc1N1CCOCC1 | 40% | 62.4% | 38% | 26.9% | 8.65% (active) | 41.4% | 13.9% | 2.98% (active) | 57.3% | 51.5% | 71.7% | 37.9% | -6.94% (active) | 39.8% | 15.8% | 61% | 29.6% | 35.1% | 24.5% | 46.8%
CCc1ccc(OCc2ccccc2C(=O)Nc2ccc3nc(C)cc(N)c3c2)cc1 | -96.3% (active) | -68% (active) | -86.4% (active) | -82.4% (active) | -84.5% (active) | -82.5% (active) | -92% (active) | -97.5% (active) | -79.7% (active) | -93.6% (active) | -75.4% (active) | -87.4% (active) | -95.1% (active) | -80.6% (active) | -90.9% (active) | -88.1% (active) | -90.5% (active) | -92.6% (active) | -83.9% (active) | -93.9% (active)
CCOC(=O)NCCc1nc2c([nH]1)c(=O)n(C)c(=O)n2C | 107% | 119% | 99.2% | 105% | 113% | 98.5% | 103% | 105% | 113% | 88.8% | 97.6% | 98.5% | 91% | 107% | 108% | 91% | 102% | 100% | 94.9% | 102%
COc1ccc(OCC(=O)OC(C)C)cc1 | 101% | 98.7% | 91.1% | 98.1% | 80.5% | 92.5% | 96.6% | 98% | 97.7% | 98.6% | 98.4% | 101% | 85% | 99.2% | 104% | 103% | 96.4% | 96.6% | 87.2% | 102%
C=C(C)[C@@H]1CC[C@]2(C(=O)n3ccnc3)CC[C@]3(C)[C@H](CC[C@@H]4[C@@]5(C)CCCNC(C)(C)[C@@H]5CC[C@]43C)[C@@H]12 | 37% | -38.4% (active) | -74.4% (active) | 20.5% | 10.8% | 59.4% | -54.7% (active) | 24.6% | 5.14% (active) | -78.6% (active) | 3.01% (active) | 1.76% (active) | 81.1% | 52.6% | -45.5% (active) | 12.9% | -97.9% (active) | 31.9% | -92% (active) | -51.5% (active)
O=C1[C@@H](OS(=O)(=O)CC(F)(F)F)[C@H](c2ccc(F)cn2)N1c1cc2c3ccccc3ccc2c2ccccc12 | 84.5% | 44.5% | 95% | 71.2% | 85.9% | 78.9% | 83.3% | 87.1% | 79% | 72.9% | 61.9% | 64.1% | 83.4% | 77.9% | 69.2% | 62.8% | 67.2% | 58.3% | 70.3% | 79.7%
COc1cc(N=Nc2cc(S(=O)(=O)O)cc3cc(S(=O)(=O)O)cc(O)c23)c(C)cc1N=Nc1c(S(=O)(=O)O)cc2cc(Nc3ccccc3)ccc2c1O | 103% | 84.6% | 93.8% | 107% | 129% | 98.2% | 109% | 103% | 111% | 102% | 110% | 105% | 91.1% | 104% | 109% | 90% | 105% | 98.5% | 99.4% | 109%
COc1cc(-c2cn(-c3ccc(Cl)c(Cl)c3)c(=O)[nH]2)cc(OC)c1OC | 100% | 84.3% | 60.9% | 71.5% | 86.4% | 87.6% | 104% | 91.3% | 87.4% | 95.2% | 103% | 102% | 104% | 81.6% | 95.6% | 104% | 101% | 95.3% | 97.7% | 110%
